Shown are actives, neighbours in structure and some others; about 19% of the full set was active somewhere.
Shiga toxin inh – blocks Shiga toxin action in Vero cells. inhibition, % at 38.7 µM. Vero cells, Shiga toxin protein synthesis inhibition reporter. 9.2% of 290,000 active; in the data active = inhibition mostly above about 28%, no sharp cut-off; inactive = mostly below about 43%
Marburg entry inh – blocks Marburg virus binding to or entry into cells; Potency, µM (titrated, usually from 37.8 µM), usual class: inhibitors; 1.8% of 300,000 active; AID 540276; Marburg virus pseudotyped entry inhibition, cell reporter; calls by dose curve; tested in HEK293 cells
Cycloheximide cs – affects cycloheximide protein synthesis inhibition readout, counter-screen; cell reporter, cycloheximide protein synthesis inhibition counterscreen; 12% of 300,000 active; max response, %; AID 2314; in the data active = max response mostly above about 13%, no sharp cut-off; inactive = mostly below about 14%; also: read at 38.3 µM for the half of the compounds with a filed dose
Pf growth 48h – inhibits P. falciparum growth in the first generation, 48 h | P. falciparum luciferase growth in erythrocytes, 48 h | Potency, µM (top dose mostly 28.7 µM), hits mostly inhibitors | 5.9% of 310,000 active | AID 504832
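Here the parasites carry a stable luciferase gene and grow inside erythrocytes in Albumax-based RPMI medium with compound for one erythrocytic cycle. Activity is scored as loss of luminescent signal.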
LASV entry inh – blocks Lassa virus binding to or entry into cells | Lassa virus pseudotype entry inhibition, cell reporter | Potency, µM (titrated, usually from 37.9 µM), actives largely listed as inhibitors | 1.2% of 300,000 active | AID 540256; calls by dose curve; tested in HEK293 cells; also: nearly all actives have a fitted effect of over 50% in size
Pf growth 96h – P. falciparum growth inhibition at 96 hours. P. falciparum luciferase reporter growth, 96 h. Potency, µM (doses to about 28.7 µM), most hits filed as inhibitors. 6.9% of 320,000 active
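Compounds incubated with erythrocytes infected by luciferase-expressing P. falciparum (2% hematocrit, 0.05% parasitemia final) for 96 hours, 37 C in 5% CO2. Growth inhibition scored as decreased luciferase luminescence.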
Of the large screens only hits and unclear results are named; the others gave an inactive call. Unless noted, calls follow the shape of the dose curve; as a rule, active = well fitted inhibition curve with a large enough effect; inconclusive = small, poorly fitted or top-dose-only effect, or another doubt; inactive = no such curve, though single readings can be large or run the other way.

N#C/C(=C\c1ccc(OCc2ccc(Cl)cc2Cl)cc1)c1nc2ccccc2[nH]1	none (no result: Shiga toxin inh, Marburg entry inh, Cycloheximide cs, Pf growth 48h, Pf growth 96h)
CCOC(=O)Cc1cc(-c2ccc(O)cc2)nc2ccc3ccccc3c12	Shiga toxin inh 82.9, Marburg entry inh inconclusive, Pf growth 48h inconclusive, Pf growth 96h 11.7µM
O=C(NCCc1csc(-c2ccccc2)n1)c1ccc(Br)o1	none (no result: Marburg entry inh, LASV entry inh)
CCCC[C@H](CN[C@@H](CNC)[C@H](C)CC)NCCC12CCC(CC1)C2	Pf growth 48h inconclusive, Pf growth 96h 2.6µM (no result: Marburg entry inh, LASV entry inh)
CCOC(=O)c1cnn(-c2nc(SC)nc3sc4c(c23)CCCC4)c1N	Pf growth 48h inconclusive (no result: Pf growth 96h)
Cc1cc(C)c2c(n1)nn1c(NCCCN(C)C)cc(C)nc21	Marburg entry inh inconclusive, Pf growth 96h inconclusive
Cc1ccc(/C(N)=N/OC(=O)CCc2ccccc2)cc1	Shiga toxin inh 91, Cycloheximide cs 33
Cc1occc1-c1nnc(SCC(=O)NC2CCCCC2C)o1 (stereo unspecified)	none (no result: Shiga toxin inh, Cycloheximide cs)
CCOC(=O)c1cc2c(=O)n3ccccc3nc2n(Cc2ccco2)c1=NC(=O)c1cccnc1	Marburg entry inh 7.3µM, Pf growth 48h inconclusive, LASV entry inh inconclusive, Pf growth 96h inconclusive
C=CCc1cccc(/C=N/NC(=O)C(C)Nc2cccc(C)c2)c1O (stereo unspecified)	Marburg entry inh inconclusive, Pf growth 48h 13µM, LASV entry inh 11µM
COc1ccccc1OCCn1cc(/C=C(\C#N)C(=O)NCc2ccco2)c2ccccc21	Pf growth 48h inconclusive
CCOc1ccccc1CN1CCN(Cc2ccon2)CC1CCO (stereo unspecified)	none
CN1CCN(C(=S)NC(=O)c2ccc(Br)cc2)CC1	Shiga toxin inh 36.4, Cycloheximide cs 13.1, Pf growth 96h inconclusive
CCC1C(=O)N=C(SCC(=O)Nc2ccc(S(N)(=O)=O)cc2)NC1=O (stereo unspecified)	Marburg entry inh inconclusive, Pf growth 96h inconclusive
Cc1cc(N2CCN(S(=O)(=O)c3ccccc3)CC2)nc2c(C)cccc12	Marburg entry inh inconclusive, Pf growth 96h 13µM
O=[N+]([O-])c1ccccc1/C=N/n1c(C2CCCCC2)n[nH]c1=S	Cycloheximide cs 34
O=C(N/N=C/c1cc([N+](=O)[O-])ccc1N1CCNCC1)c1ccc([N+](=O)[O-])cc1	Pf growth 48h inconclusive, Pf growth 96h 4.1µM
Cc1ccc(C2(c3noc(CN(C)CC4CCCCO4)n3)CCCC2)cc1 (stereo unspecified)	Pf growth 48h inconclusive, Pf growth 96h inconclusive (no result: Marburg entry inh, LASV entry inh)
COc1cccc(/C=N/NC(=O)c2cnccn2)c1	Shiga toxin inh 86.0, Marburg entry inh inconclusive, Cycloheximide cs 75.4, LASV entry inh inconclusive
Cc1cc(CN(C)C(=O)c2cc(COc3ccc(F)cc3Cl)on2)n[nH]1	Shiga toxin inh 117, Marburg entry inh inconclusive, Cycloheximide cs 33, LASV entry inh inconclusive
Cc1cccc(N2CSC3=C(C#N)C(c4ccc(C)o4)CC(=O)N3C2)c1 (stereo unspecified)	Cycloheximide cs 11, Pf growth 96h 10µM (no result: Marburg entry inh, LASV entry inh)
CCN1CCN(S(=O)(=O)c2ccc(OC)c(NC(=O)c3ccccc3F)c2)CC1	Pf growth 96h 7.38µM (no result: Shiga toxin inh, Cycloheximide cs)
Cc1ccc(NC(=O)Nc2ccc3c(c2)OCO3)nc1	Shiga toxin inh 80, Cycloheximide cs 21 (no result: Marburg entry inh, LASV entry inh)
Cc1cc([N+](=O)[O-])ccc1NC(=O)COc1nsnc1N1CCOCC1	Pf growth 48h 1.9µM
Cc1nnc(SCC(=O)Nc2sc3c(c2C#N)CCCCC3)n1N	Shiga toxin inh 51, Marburg entry inh inconclusive, Cycloheximide cs 20, LASV entry inh inconclusive (no result: Pf growth 96h)
Cc1ccnc(NC(=O)CNC(=O)c2ccc3ccccc3c2)c1	none (no result: Shiga toxin inh, Cycloheximide cs)
Cc1cc(Nc2ccc(Cl)cc2)n(-c2ccccc2)n1	none (no result: Pf growth 48h)
CC1CCc2c(C(=O)NCC3CCCO3)csc2C1 (stereo unspecified)	Shiga toxin inh 98, Cycloheximide cs 86, LASV entry inh inconclusive
CCOc1ccc(-n2cc(-c3ccccc3)c3c(NCCc4ccccc4)ncnc32)cc1	none (no result: Shiga toxin inh, Marburg entry inh, Cycloheximide cs, Pf growth 48h, Pf growth 96h)
O=C(/C=C/c1ccc(F)cc1)NCCCN1CCN(CCCNC(=O)/C=C/c2ccc(F)cc2)CC1	Marburg entry inh inconclusive, Pf growth 48h inconclusive, Pf growth 96h inconclusive
COc1cccc(CCc2ccccc2OCC(CN(C)C)OC(=O)CCC(=O)O)c1 (stereo unspecified)	Pf growth 48h 4.78µM, Pf growth 96h 3.38µM (no result: Shiga toxin inh, Marburg entry inh, Cycloheximide cs, LASV entry inh)
COc1ccc(NC(=S)NC(=O)c2ccccc2Cl)cc1	Shiga toxin inh 96, Cycloheximide cs 38, Pf growth 96h inconclusive (no result: Marburg entry inh, LASV entry inh)
O=C(CN1CCCC1)N1c2ccccc2Sc2ccc(C(F)(F)F)cc21	Marburg entry inh inconclusive, Pf growth 48h inconclusive
COc1ccc(S(=O)(=O)N(C)C)cc1NC(=O)CN1CCN(C(=O)C2CC2)CC1	none (no result: Shiga toxin inh, Marburg entry inh, Cycloheximide cs, LASV entry inh)
O=C(c1ccc2c3n(nc2c1)-c1ccccc1CO3)N1CCCCC1	Shiga toxin inh 80, Cycloheximide cs 29 (no result: Marburg entry inh, LASV entry inh)
O=C(CCC(=O)N1CCOc2ccccc21)Nc1ccc(F)cc1F	none (no result: Marburg entry inh, LASV entry inh)
COc1ccccc1OC(=O)C1CC(=O)N(c2ccc(Cl)cc2)C1 (stereo unspecified)	none (no result: Pf growth 96h)
c1ccc(COc2ccc(CN3CCN(c4ccccn4)CC3)cc2)cc1	Shiga toxin inh 93, Cycloheximide cs 41 (no result: Pf growth 48h)
CCNC(=S)NNC(=O)c1csc2c1CCC(C)C2 (stereo unspecified)	none
Cc1cccc(C)c1NC(=O)CNC(=O)c1cncc(Br)c1	none
O=c1nccc(N/N=C/c2ccccc2)[nH]1	Shiga toxin inh 37, Cycloheximide cs 37 (no result: Marburg entry inh, Pf growth 48h, LASV entry inh)
COc1ccccc1-c1cn[nH]c1-c1ccc(O)cc1O	Pf growth 48h inconclusive, Pf growth 96h inconclusive (no result: Marburg entry inh, LASV entry inh)
COc1ccc(CN2CCOCCOCCN(Cc3ccc(OC)cc3)CCOCCOCC2)cc1	Marburg entry inh inconclusive, Pf growth 48h 13µM, LASV entry inh inconclusive, Pf growth 96h inconclusive
Cc1ccc[n+](C(C)C(=O)c2ccc(-c3ccccc3)cc2)c1 (stereo unspecified)	Marburg entry inh inconclusive, Pf growth 48h inconclusive, LASV entry inh inconclusive, Pf growth 96h inconclusive
CN(c1ccc(C(=O)Nc2ccc(S(=O)(=O)N3CCCC3)cc2)cc1)S(C)(=O)=O	Marburg entry inh inconclusive, LASV entry inh inconclusive, Pf growth 96h inconclusive
Cn1nc(C(=O)Oc2cc(=O)n(C)c3ccccc23)c2ccccc2c1=O	none (no result: Marburg entry inh, LASV entry inh)
CCCC1C(=O)Nc2ccccc2N1C(=O)c1cccc(C)c1 (stereo unspecified)	Marburg entry inh inconclusive
Cc1ccc(-n2c3c(cc(C(=O)NCc4ccco4)c2=O)C(=O)CCC3)cc1	none (no result: Marburg entry inh, LASV entry inh)
CCOC(=O)c1cn2nc(-c3ccc(OCC)cc3)cc2nc1C1CCN(C(=O)OC(C)(C)C)CC1	Marburg entry inh inconclusive, Pf growth 96h inconclusive (no result: Pf growth 48h)
Cc1ccc(COC(=O)c2nn(-c3ccccc3)nc2N)cc1	Cycloheximide cs 18, LASV entry inh inconclusive
CC(=O)c1c(C)[nH]c(C(=O)OCC(=O)C(C)(C)C)c1C	LASV entry inh inconclusive
O=C1Nc2ccc(S(=O)(=O)N3CCCC3)c3ccc(S(=O)(=O)N4CCCC4)c1c23	none
